Test results published in PubChem BioAssay AID680 (PCMD, 2007).
Among all 62,000 compounds or so, about 120 (0.19%) were called active. Cut-off read from the data, not from the text of the source: active = inhibition above about 20% (passing the limit was not always enough); inactive = the rest. What follows is part of a selection rich in actives, with near analogues and random picks from the rest.

These compounds were tested against Coagulation factor XI (Homo sapiens) (UniProt P03951) (assay: human factor XIa inhibition by mixtures – biochemical, 10-compound mixtures, primary screen (AID 680;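 note: each value is inhibition by a whole ten-compound pool holding the compound; 0% = enzyme with no mixture and 100% = wells lacking enzyme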)). Conditions: purified FXIa, fluorogenic substrate, pooled mixtures; at 5 µM; hits give high values.
Sequence of Coagulation factor XI (Homo sapiens) (P03951 19-387 limits assumed): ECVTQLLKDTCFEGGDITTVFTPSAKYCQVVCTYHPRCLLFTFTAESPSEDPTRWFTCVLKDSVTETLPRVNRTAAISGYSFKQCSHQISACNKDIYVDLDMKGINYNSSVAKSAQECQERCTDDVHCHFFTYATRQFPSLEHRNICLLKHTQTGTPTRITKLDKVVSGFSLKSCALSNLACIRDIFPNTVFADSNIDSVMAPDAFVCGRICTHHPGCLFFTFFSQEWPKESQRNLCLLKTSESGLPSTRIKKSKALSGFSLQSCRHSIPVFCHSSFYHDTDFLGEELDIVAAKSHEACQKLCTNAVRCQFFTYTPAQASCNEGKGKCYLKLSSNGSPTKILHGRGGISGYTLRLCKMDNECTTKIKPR
Sequence of Coagulation factor XI (Homo sapiens) (P03951 388-625 limits assumed): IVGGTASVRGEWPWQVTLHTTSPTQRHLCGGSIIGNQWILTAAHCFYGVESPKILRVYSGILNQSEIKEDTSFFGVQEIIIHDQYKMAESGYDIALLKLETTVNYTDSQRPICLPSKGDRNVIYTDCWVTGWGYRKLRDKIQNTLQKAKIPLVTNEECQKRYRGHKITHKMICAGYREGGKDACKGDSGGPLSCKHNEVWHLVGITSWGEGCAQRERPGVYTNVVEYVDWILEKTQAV

Row | SMILES | inhibition
1 | O=C(Cn1nc(Cc2cccnc2)c2ccccc2c1=O)NCC1CCCO1 (stereo not drawn) | 1.16% (inactive)
2 | CCNC(=O)CCc1nc(-c2ccc(C(C)(C)C)cc2)no1 | -1.14% (inactive)
3 | Cc1csc(NC(=O)NC2(C(F)(F)F)Oc3ccccc3O2)n1 | 0.345% (inactive)
4 | CC(C)c1nnc(NC(=O)C2CCCN2S(=O)(=O)c2ccc(Cl)cc2)s1 (stereo not drawn) | 9.37% (inactive)
5 | COC(=O)c1cc(NC2c3ccccc3C(=O)N2c2ccc(Cl)cn2)cc(C(=O)OC)c1 (stereo not drawn) | 3.54% (inactive)
6 | CCc1ccccc1NC1c2ccccc2C(=O)N1c1cccnc1 (stereo not drawn) | -0.145% (inactive)
7 | COc1ccc2c(CC(=O)Nc3nnc(C4CC4)s3)coc2c1 | 4.86% (inactive)
8 | O=C(CSC1=Nc2ccccc2C2=NC(c3ccccc3)C(=O)N12)NCC1CCCO1 (stereo not drawn) | 2.26% (inactive)
9 | COc1ccc(CCN2C(=O)c3[nH]nc(-c4ccccc4O)c3C2c2ccc(C)cc2)cc1OC (stereo not drawn) | 8.98% (inactive)
10 | O=c1c2ccccc2nnn1CSc1nc2sc3c(c2c(=O)n1CC1CCCO1)CCC3 (stereo not drawn) | 0.04% (inactive)
11 | CC(C)c1ccc(NC(=O)NC2CCCCC2)cc1 | -11.2% (inactive)
12 | Cc1cc(C)c2c(n1)nn1c(-n3ccnc3)cc(C)nc21 | 4.82% (inactive)
13 | O=C(NCCCN1CCN(c2ccccc2F)CC1)C1CCC(=O)N1C1CCCCC1 (stereo not drawn) | 0.475% (inactive)
14 | CCn1cc(C(=O)N2CCN(C3CCCCC3)CC2)c2cc(OC)c(OC)cc2c1=O | 4.42% (inactive)
15 | O=C(CSc1nnc(-c2ccco2)o1)NCC(=O)c1ccccc1 | 10.1% (inactive)
16 | O=C(NC1CCCCC1)N1CCc2[nH]c3ccccc3c2C1 | 7.75% (inactive)
17 | CCc1nnc(NC(=O)c2cccs2)s1 | 5.55% (inactive)
18 | Cc1cccc(Cn2c(N3CCN(c4ccccc4)CC3)nc3c2c(=O)n(C)c(=O)n3C)c1 | -1.79% (inactive)
19 | Cc1ccc(S(=O)(=O)N2CCCC2C(=O)NCc2ccco2)cc1 (stereo not drawn) | 3.07% (inactive)
20 | O=C(CSc1nnc2scc(-c3ccc(F)cc3)n12)NCc1ccco1 | 2.54% (inactive)
21 | C=C(C)COc1ccc(-c2n[nH]c(C)c2-c2ccccc2)c(O)c1 | 6.11% (inactive)

Row | SMILES | inhibition
22 | COc1ccc(N2CCN(C(=O)CSc3nnc4ncccn34)CC2)cc1 | 3.9% (inactive)
23 | Cc1ccccc1Cn1c(=O)[nH]c2ccccc21 | 4.81% (inactive)
24 | COc1ccc(S(=O)(=O)N2CCCC(C(=O)N3CCN(C)CC3)C2)cc1C (stereo not drawn) | 8.05% (inactive)
25 | N#Cc1nc(Cc2cccc3ccccc23)oc1NCc1ccc2c(c1)OCO2 | 3.7% (inactive)
26 | O=C(NCc1ccc2c(c1)OCO2)c1cc2c(s1)CS(=O)(=O)C2 | 1.71% (inactive)
27 | COc1ccc(CCNC(=O)CSc2nnc(CNC(=O)c3cccs3)o2)cc1OC | 4.31% (inactive)
28 | CCN(CC)CCN1C(=O)C(=O)/C(=C(/O)c2ccccc2)C1c1ccccc1F (stereo not drawn) | 4.21% (inactive)
29 | COc1ccccc1-c1cc(C(=O)N2CCCCC2)no1 | 3.06% (inactive)
30 | CCC(CC)C(=O)Nc1cc(C(=O)OC)cc(C(=O)OC)c1 | -1.44% (inactive)
31 | Cn1c(SCC(=O)OC2CCCCC2)nnc1-c1ccc(S(=O)(=O)N2CCCC2)cc1 | -4.25% (inactive)
32 | CCOC(=O)Cn1c(N)c(C(=O)OC)sc1=S | -0.995% (inactive)
33 | O=C(O)CN(Cc1ccco1)S(=O)(=O)c1ccccc1 | 2.68% (inactive)
34 | CC1CCN(c2nc3c(c(=O)[nH]c(=O)n3C)n2CCCc2ccccc2)CC1 | -1.49% (inactive)
35 | COc1ccc(CSc2nc(N3CCOCC3)c3c(c2C#N)CC(C)(C)OC3)cc1 | -0.245% (inactive)
36 | O=C(CSc1nnc(-c2cccs2)n1-c1ccccc1)N1CCN(C(=O)c2ccco2)CC1 | -14.5% (inactive)
37 | O=C(CSc1nnc(-c2ccco2)n1Cc1ccccc1)NC(=O)NCc1ccco1 | 2.1% (inactive)
38 | COC(C)(C)[C@]12CC(O)(C(C)C)ON1[C@H]1CCCCC1N2O (stereo partly drawn) | -9.49% (inactive)
39 | COc1ccc(-c2n[nH]c(C)c2-c2ccc(OC)c(OC)c2)c(O)c1 | 5.75% (inactive)
40 | CCCc1[nH]nc2c1C(c1ccc(Br)s1)C(C#N)=C(N)O2 (stereo not drawn) | 7.01% (inactive)
41 | COc1cccc2c(=O)n(CC(=O)N3CCCCCC3)ccc12 | -15.3% (inactive)
42 | CCOC(=O)c1ccc(-n2c(C)nc3c(cnn3-c3ccccc3C)c2=O)cc1 | -0.685% (inactive)

Row | SMILES | inhibition
43 | O=c1c(-c2ccccc2)coc2c(CN3CCOCC3)c(O)ccc12 | -0.725% (inactive)
44 | Cc1ccc(C(=O)O)cc1S(=O)(=O)NCC1CCCO1 (stereo not drawn) | 8.82% (inactive)
45 | O=C(Cn1nnc(-c2ccc(CN3CCOCC3)cc2)n1)NC1CCCCC1 | 4.01% (inactive)
46 | O=C(c1cccc(C(=O)N2CCN(c3ccc(F)cc3)CC2)c1)N1CCN(c2ccc(F)cc2)CC1 | 0.53% (inactive)
47 | Cc1nc2nc3c(cn2n1)C(=O)CC(c1ccccc1)C3 (stereo not drawn) | 1.31% (inactive)
48 | Cc1nonc1OCCn1nnnc1N | -1.41% (inactive)
49 | C=CCNC(=O)C12CC3CC(C1)CC(C(=O)NCC=C)(C3)C2 | 4.77% (inactive)
50 | CC1CN(c2cc(=O)n(-c3cccc(Br)c3)c(=O)[nH]2)CC(C)O1 (stereo not drawn) | 6.23% (inactive)
51 | COC(=O)CCNc1ccc2c(c1)OCCO2 | -1.79% (inactive)
52 | COc1cccc(Nc2ncccc2C(=O)O)c1 | 5.89% (inactive)
53 | N#CC(C(N)=O)=C1CCC2(CC1)OCCCCO2 | 4.44% (inactive)
54 | CCOC(=O)N1CCC(NC(=O)C(C)n2c3ccccc3c3cnn(C)c(=O)c32)CC1 (stereo not drawn) | -52.1% (inactive)
55 | Cc1cc(NC(=O)CN2CCCCC2C)nc2c1c(=O)oc1ccccc12 (stereo not drawn) | 11.6% (inactive)
56 | CCOC(=O)N1CCN(C(=O)CSc2nnc(-c3c[nH]c4ccccc34)n2CCOC)CC1 | 6.18% (inactive)
57 | CCOC(=O)NC(C(F)(F)F)(C(F)(F)F)P(=O)(c1ccccc1)c1ccccc1 | 22.6% (active)
58 | CCC(C)Sc1nnc(-c2c[nH]c3ccccc23)n1CCOC (stereo not drawn) | 4.33% (inactive)
59 | NC(=O)COc1ccc2c3c(c(=O)oc2c1)CCCCC3 | -3.05% (inactive)
60 | COc1cccc2c(C)c(C(=O)O)[nH]c12 | -18% (inactive)
61 | COC(=O)C1=C(C)NC2=C(C(=O)c3ccccc32)C1c1ccc(-c2ccc(C(=O)O)cc2)o1 (stereo not drawn) | 8.48% (inactive)
62 | OCCCNC(c1ccccc1)c1ccc(O)cc1 (stereo not drawn) | 7.84% (inactive)
63 | CCSC(C)CC1C/C(=N/O)c2c(C)noc2C1 (stereo not drawn) | 0.87% (inactive)

Row | SMILES | inhibition
64 | CCOC(=O)c1sc(/N=C/Nc2nc(C)c(C(=O)OCC)s2)nc1C | 5.51% (inactive)
65 | COC(=O)C1=C(C)N(C)C(C)=C(C(=O)OC)C1c1cccc(Br)c1 | 4.43% (inactive)
66 | CN1CCN(C(=O)c2ccc(NS(=O)(=O)c3ccccc3)cc2)CC1 | 1.27% (inactive)
67 | CC(C)(C)Oc1ncc(Br)c(OC(C)(C)C)n1 | -2.49% (inactive)
68 | CC1(C)Oc2ccc(C(=O)N3CCOCC3)cc2N(CC(=O)Nc2ccccc2)C1=O | 7.31% (inactive)
69 | Cc1sc2c(c1C)c(=O)n(-c1ccccc1)c1nncn21 | 0.14% (inactive)
70 | O=C(Nc1ccccc1)N(Cc1cccnc1)Cc1ccco1 | 9.03% (inactive)
71 | COc1ccc(Cc2nnc(NS(=O)(=O)Cc3ccccc3)s2)cc1 | 10.4% (inactive)
72 | CCc1ccc(-c2nnn(Cc3nc4ccccc4s3)n2)cc1 | 9.76% (inactive)
73 | Cc1cnc(C(=O)OCC(=O)Nc2ccc(Cl)cc2Cl)cn1 | 6% (inactive)
74 | Cn1c(=NC(=O)c2cnccn2)sc2ccccc21 | 5.25% (inactive)
75 | CCC(=O)Nc1ccc(C(=O)CSc2nnc(CNc3ccc(Cl)cc3)o2)cc1OC | 1.04% (inactive)
76 | Cn1c(-c2ccc(F)cc2)cnc1SCC(=O)NCc1ccco1 | -1.83% (inactive)
77 | CC1Cc2ccccc2N1C(=O)Cn1cnc2ccccc2c1=O (stereo not drawn) | 3.86% (inactive)
78 | CCc1ccccc1N(CC(=O)NCCSCc1ccco1)S(C)(=O)=O | -9.75% (inactive)
79 | O=S(=O)(c1cccc(-c2nnc(SC(F)F)n2-c2ccccc2)c1)N1CCCCC1 | 6.38% (inactive)
80 | CCNc1nc(NCC)nc(N(C)n2cnnc2)n1 | -3.07% (inactive)
81 | COc1ccc(CN2C(=O)CN=C2Nc2ccc(C)cc2C)cc1 | 9.03% (inactive)
82 | Cn1c(NC(=O)c2ccco2)c(-c2ccccc2Cl)c(=O)c2ccccc21 | 7.49% (inactive)
83 | COc1cc(=O)[nH]c(=O)n1C(=O)Cc1ccccc1 | 2.34% (inactive)
